Reference: PubChem BioAssay (NCI)
About 83,000 compounds went through this panel and 20% of them were active in at least one assay; those are over-represented in the sample as a whole.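 Step 1: grow cells in 96-well plates. Step 2: add test compound at a single concentration. Step 3: incubate 48 h. Step 4: record percent growth.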 Unmarked numbers belong to inactive results. Active and inactive are the calls of the source. Rule for the calls: active = growth percent below 10; inactive = the rest.

Tests used:
Experiment in all cases: NCI-60 one-dose screen, 48 h (100 = growth as untreated, 0 = no growth, -100 = all killed)
Settings in all cases: 10 µM unless noted
DU-145 prostate = tested on: DU-145 prostate
K-562 leukemia = tested on: K-562 leukemia
MALME-3M melanoma = tested on: MALME-3M melanoma
MDA-MB-231 breast = tested on: MDA-MB-231 breast
RXF 393 renal = tested on: RXF 393 renal
SF-268 CNS = tested on: SF-268 CNS
SF-295 CNS = tested on: SF-295 CNS
SF-539 CNS = tested on: SF-539 CNS
UACC-257 melanoma = tested on: UACC-257 melanoma
M14 melanoma = tested on: M14 melanoma
HCT-15 colon = tested on: HCT-15 colon
HT29 colon = tested on: HT29 colon
SNB-75 CNS = tested on: SNB-75 CNS
SNB-19 CNS = tested on: SNB-19 CNS
U251 CNS = tested on: U251 CNS
PC-3 prostate = tested on: PC-3 prostate
SK-MEL-5 melanoma = tested on: SK-MEL-5 melanoma
UACC-62 melanoma = tested on: UACC-62 melanoma
LOX IMVI melanoma = tested on: LOX IMVI melanoma
SK-MEL-28 melanoma = tested on: SK-MEL-28 melanoma

Compound | growth (DU-145 prostate) [%] | growth (K-562 leukemia) | growth (MALME-3M melanoma) | growth (MDA-MB-231 breast) | growth (RXF 393 renal) | growth (SF-268 CNS) [%] | growth (SF-295 CNS) | growth (SF-539 CNS) [%] | growth (UACC-257 melanoma) | growth (M14 melanoma) [%] | growth (HCT-15 colon) | growth (HT29 colon) [%] | growth (SNB-75 CNS) | growth (SNB-19 CNS) [%] | growth (U251 CNS) | growth (PC-3 prostate) | growth (SK-MEL-5 melanoma) | growth (UACC-62 melanoma) [%] | growth (LOX IMVI melanoma) | growth (SK-MEL-28 melanoma) [%]
CC(C)C(/C=C/c1[nH]ncc1-c1cc(Cl)ccc1O)N1CCOCC1 (stereo not given) | 100 | 82.3% | 106% | 106% | 88.3% | 88.5 | 96% | 97.5 | 103% | 97.5 | 94.9% | 104 | 65.3% | 99.5 | 97.3% | 84.7% | 95% | 87.1 | 98.8% | 98.9
O=C1[C@@H]2Cc3c([nH]c4ccccc34)[C@H](c3ccc(Cl)cc3)N2C(=O)CN1C1CCN(Cc2ccccc2)CC1 | 56.1 | 9.57% (active) | 74.5% | 68.6% | 57.6% | 50.5 | 70.6% | 77.6 | 61.4% | 27.9 | 35% | 25 | 43.8% | 66 | 56.5% | 38.8% | 62.3% | 75.4 | 20.7% | 77.8
CCOC(=O)c1cccc(NC2=C(Cl)C(=O)C(C)=C(C)C2=O)c1 | 104 | 0.169% (active) | 104% | 28% | 102% | 92.8 | 102% | 95.8 | 93.3% | 100 | 99.3% | 110 | 104% | 96.5 | 90.9% | 85.6% | 100% | 94.7 | 91.9% | 110
COc1ccc2c(c1)c(-c1nn3cc(-c4ccncc4)nc3s1)cn2C | 93.9 | 28.4% | 89.9% | 77% | 83.2% | 79 | 75.3% | 84 | 116% | 107 | 60.7% | 79.2 | 29.6% | 86.1 | 83% | 71.2% | 86.3% | 68.7 | 65.9% | 114
CC1(C)CC[C@]2(C(=O)O)CC[C@]3(C)C(=CC[C@@H]4[C@@]5(C)CC[C@H](NOCCCN)C(C)(C)[C@@H]5CC[C@]43C)[C@@H]2C1 | 94.7 | 46.4% | 91.6% | 92.4% | 68.8% | 100 | 101% | 86.4 | 89.2% | 94.7 | 64.8% | 74 | 97% | 93.2 | 69% | 65.3% | 61.2% | 71.4 | 32.4% | 87.4
Brc1ccc(-c2cc(-c3ccc4c(c3)OC=CO4)n[nH]2)s1 | 99.1 | 31.5% | 70.3% | 90.8% | 101% | 89 | 82.6% | 85.2 | 90.7% | 75.3 | 61.9% | 74.1 | 74% | 91.7 | 88.8% | 101% | 89.4% | 83.2 | 89.9% | 91.6
COc1ccc(-c2c(C(N)=O)c(N)n(Cc3nc4ccccc4[nH]3)c(=O)c2C#N)c(OC)c1 | 112 | 101% | 93.2% | 92.1% | 117% | 102 | 104% | 97.9 | 112% | 102 | 98.4% | 113 | 88.3% | 98.7 | 97.2% | 97.4% | 97.3% | 91.6 | 96.4% | 109
CC(=O)Nc1ccccc1-c1nc2ccccc2s1 | 110 | 113% | 106% | 99.2% | 103% | 101 | 103% | 100 | 107% | 103 | 96.7% | 105 | 69.8% | 94.6 | 108% | 102% | 99% | 94.3 | 97.3% | 112
Cc1cc(=O)[nH]c(O)c1C#N | 108 | 99.2% | 105% | 98.2% | 114% | 103 | 102% | 97 | 100% | 94.4 | 103% | 110 | 87% | 101 | 100% | 97.1% | 102% | 91.7 | 95.1% | 108
Cc1ccc(S(=O)(=O)NCCCNc2nccc(-c3[nH]c(-c4ccccc4)nc3-c3ccc(F)c(O)c3)n2)cc1 | 98.6 | 30.4% | 2.9% (active) | 71.1% | 97.9% | 105 | 94.9% | 105 | 23.8% | 22.9 | 76% | 96.2 | 73.9% | 107 | 98.2% | 69.5% | 38.6% | 18.7 | 73.8% | 38.3
NC1C2CCC1CN(c1cnc(C(=O)Nc3cc(F)cc4cccnc34)cn1)C2 (stereo not given) | 71.2 | 3.9% (active) | 49.5% | 39.4% | 61.6% | 73.5 | 76.3% | 64.6 | 98.3% | 48.4 | 6.16% (active) | 22.7 | 46.4% | 69.7 | 60.1% | 61.4% | 93.2% | 78.9 | 26.3% | 63.5
O=c1c2cc(-c3ccc(F)cc3F)ccc2n(Nc2ccccc2)c(=O)n1-c1cccc(C(F)(F)F)c1 | 26.6 | 6.95% (active) | -18.4% (active) | -5.2% (active) | 5.77% (active) | 22 | -2.47% (active) | 18 | -1.25% (active) | 21.6 | 11.4% | 59.3 | -8.2% (active) | 11.5 | 9.58% (active) | 1.28% (active) | -53.7% (active) | 10.9 | -4.69% (active) | 29.5
CCc1cc(OC(=O)N2CCN(CCC(C)(COC(C)(C)C)COC(C)(C)C)CC2)ccc1Nc1cc(-c2ccc(-n3cccn3)cc2)[nH]n1 | 84 | 52.1% | 89.7% | 83.5% | 41% | 73.8 | 85.1% | 88.8 | 92.9% | 97.6 | 65.9% | 47.3 | 48.7% | 86.2 | 74.9% | 53.9% | 90.8% | 85.8 | 104% | 96.6
N#Cc1c(-c2ccc(Br)cc2)cc(-c2c[nH]c3ccccc23)nc1N | 70 | 18.6% | 73.9% | 46% | 25.9% | 56.9 | 52.4% | 43 | 94.4% | 44.6 | 16.8% | 27.4 | 37.9% | 66.1 | 52.6% | 55.2% | 58.9% | 64.9 | 28.7% | 59.3
CN1CCN(c2ccc(C(=O)/C=C/c3cc(F)cc(C(F)(F)F)c3)cc2)CC1 | 49.6 | 11.1% | 91.7% | 72.9% | 70.5% | 82.8 | 88.6% | 59.5 | 91.1% | 92.2 | 27.5% | 15.9 | 59.9% | 81.7 | 51.4% | 60.2% | 71.3% | 82.8 | 7.73% (active) | 96.3
